BAZ2B block – blocks human BAZ2B; Q9UIF8; AlphaScreen BAZ2B-H3K14Ac peptide displacement; Potency, µM (series often up to 114 µM), without a hit: at the top dose activity change, negative = inhibition, usual class: inhibitors; 4.4% of 360,000 active; also: % is scaled to controls: 0 for no effect and ±100 for the full control effect; nearly all actives have a fitted effect of over 60% in size
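AlphaScreen displacement of biotin-H3(5-23)K14Ac peptide (50 nM final) from BAZ2B (50 nM final) in PBS pH 7.4, 0.01% Tween-20; complex preformed 30 min RT, then compounds (top 110 uM) 30 min RT, beads 20 min dark.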
JMJD2A Tudor – blocks the human JMJD2A Tudor domain; Potency, µM (highest dose often 114 µM), for inactives: at the top dose activity change, negative = inhibition, hits mostly inhibitors; 4.4% of 390,000 active; AlphaScreen JMJD2A-Tudor / H3K4me3 peptide binding; also: % is scaled to controls: 0 for no effect and ±100 for the full control effect; nearly all actives have a fitted effect of over 50% in size
G9a inh – inhibitors of human histone lysine methyltransferase G9a. Q96KQ7. G9a H3K9 monomethylation, AlphaScreen, 2 h. Potency, µM (highest dose often 102 µM), for inactives: at the top dose activity, negative = inhibition, hits mostly inhibitors. 8.8% of 350,000 active. AID 504332; also: % is scaled to controls: 0 for no effect and ±100 for the full control effect; nearly all actives have a fitted effect of over 75% in size
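Enzyme 20 nM + cpd, 15 min RT; add b-H3K9 pep 500 nM / SAM 20 uM; 2 h RT; anti-H3K9me1 Ab 0.5 ug/mL + SA donor / anti-rabbit acceptor beads 20 ug/mL each, 10 min; AlphaScreen read.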
L3MBTL1 block – blocks human L3MBTL1. Q9Y468. AlphaScreen L3MBTL1–H3K9me1 peptide binding. Potency, µM (top dose mostly 57.1 µM), for inactives: top-dose activity, negative = inhibition, usual class: inhibitors. 0.66% of 230,000 active. AID 485360; also: % is scaled to controls: 0 for no effect and ±100 for the full control effect; nearly all actives have a fitted effect of over 60% in size
Target sequence (Q9Y468 whole entry, looked up): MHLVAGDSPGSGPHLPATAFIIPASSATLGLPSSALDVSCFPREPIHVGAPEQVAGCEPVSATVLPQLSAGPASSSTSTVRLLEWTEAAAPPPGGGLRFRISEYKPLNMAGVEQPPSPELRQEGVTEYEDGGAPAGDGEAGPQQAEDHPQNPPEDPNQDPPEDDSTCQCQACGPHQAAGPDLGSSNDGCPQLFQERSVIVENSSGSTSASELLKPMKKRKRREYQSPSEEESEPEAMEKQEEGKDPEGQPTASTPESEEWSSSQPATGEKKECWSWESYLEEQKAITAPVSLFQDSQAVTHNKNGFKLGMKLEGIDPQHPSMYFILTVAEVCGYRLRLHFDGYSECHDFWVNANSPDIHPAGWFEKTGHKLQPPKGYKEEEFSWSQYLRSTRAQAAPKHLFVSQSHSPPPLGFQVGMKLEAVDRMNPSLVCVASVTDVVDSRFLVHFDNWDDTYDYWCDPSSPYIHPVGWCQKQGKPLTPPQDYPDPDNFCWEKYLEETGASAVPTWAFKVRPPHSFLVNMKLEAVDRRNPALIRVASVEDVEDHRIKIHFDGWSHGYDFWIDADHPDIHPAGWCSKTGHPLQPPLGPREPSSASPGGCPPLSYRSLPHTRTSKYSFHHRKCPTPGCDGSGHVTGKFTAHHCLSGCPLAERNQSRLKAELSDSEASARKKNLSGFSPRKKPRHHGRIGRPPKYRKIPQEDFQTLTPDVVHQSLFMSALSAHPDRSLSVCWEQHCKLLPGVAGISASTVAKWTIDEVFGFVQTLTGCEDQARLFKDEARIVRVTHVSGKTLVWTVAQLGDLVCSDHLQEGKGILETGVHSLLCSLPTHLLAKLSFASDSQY
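AlphaScreen proximity signal between nickel-chelate acceptor and streptavidin donor beads (final 10 ug/mL) reports binding of 50 nM L3MBTL1 to 75 nM biotin-H3 K9me1 peptide; complex incubated with compounds 30 min at room temperature; cefsulodin titration as control.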
Sfp PPTase inh – inhibitors of Bacillus subtilis Sfp phosphopantetheinyl transferase. Q9F4F7. Biochemical Sfp PPTase activity, qHTS. Potency, µM, for the others: largest response in the series, negative = inhibition, hits mostly inhibitors. 3.5% of 310,000 active;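 also: the enzyme is Sfp with the accession as filed and its product quenches rhodamine fluorescence; 0% = enzyme reaction without inhibitor and -100% = no enzyme wells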
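Fluorescence-quenching assay: 15 nM Sfp-PPTase preincubated 15 min at room temperature with compound, then 5 uM rhodamine-CoA and 12.5 uM BHQ-2-labelled YbbR peptide added. Fluorescence (ex 525/em 598 nm) read at start and after 30 min; difference gives rate.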
HP1b chromo inh – inhibitors of HP1-beta chromodomain binding to methylated histone tails. AID 540317. 0.56% of 390,000 active. Potency, µM (highest dose often 114 µM), for inactives: at the highest dose activity change, negative = inhibition, usual class: inhibitors. AlphaScreen HP1-beta / biotin-H3K9me3 peptide binding; also: nearly all actives have a fitted effect of over 70% in size
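AlphaScreen: HP1-beta (50 nM) preformed 30 min with biotin-H3(1-18)K9me3 peptide (50 nM) in PBS pH 7.4, 0.01% Tween-20. Compound added for 30 min at RT, then streptavidin donor/nickel chelate acceptor beads (10 ug/mL) for 30 min.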
Active calls of the source: *; ? = inconclusive; . = no result given; ! = not active in a repeat; [ ] = remark or other dose. Only some compounds are listed: those with a hit (about 12% of all), similar ones and a draw of the others. Calls follow the shape of the dose curve; as a rule, active = well fitted curve in the direction sought with a large enough effect; inconclusive = small, poorly fitted or top-dose-only effect, or another doubt; inactive = no such curve, though single readings can be large; an effect the other way counts as inactive or inconclusive. Potency is read from the fitted curve at half-maximal effect.

SMILES	BAZ2B block	JMJD2A Tudor	G9a inh	L3MBTL1 block	Sfp PPTase inh	HP1b chromo inh
CC(C)C[C@H](N)CSSC[C@@H](N)CC(C)C	.	.	16µM*	.	.	.
CCn1c(=O)cc(SCC(=O)Nc2cc(Cl)ccc2OC)c2ccccc21	-27%	-7%	-7%[59 µM]	.	.	22%
COc1cccc(CN2CCN(c3cccc(C(F)(F)F)c3)CC2)c1OC	?	2.2µM*	6.3µM*	-1%	?	?
CCc1ccccc1SCc1noc(C(=O)NCC2CCCO2)c1C(=O)O (stereo not given)	-33%	-4%	-2%[0.0925 µM]	7%	-6%	54%
COc1ccc(Cc2nn3c(Cn4nnc5ccccc54)nnc3s2)cc1	-38%	89µM*	1.6µM*	0%	16µM*	?
CC(C)(C)NC(=O)C(c1ccncc1)N(Cc1ccc(F)cc1)C(=O)c1ccc(-c2ccccc2)[nH]1 (stereo not given)	?	?	28µM*	.	9%	-6%
Cc1ccccc1NC(=O)N1CCC(CN2CCCC2)CC1	7%	-1%	-4%[59 µM]	.	.	32%
CN(c1ccccc1)S(=O)(=O)CS(=O)(=O)N(C)c1ccccc1	.	-1%	.	.	.	35%
CNC(CC(=O)c1ccc([N+](=O)[O-])cc1)C(Cl)(Cl)Cl (stereo not given)	?	?	4µM*	0%	10µM*	16µM*
COc1ccc(Nc2cc(C)nc(-n3nc(C)cc3C)n2)cc1Cl	6.3µM*	?	25%[59 µM]	.	.	10%[57 µM]
CCCCCn1c(=S)[nH]c2ncccc2c1=O	10%	-6%	20%[2.33 µM]	6%	17%	39%
CSc1ccc(CCNS(=O)(=O)c2cc(-c3cc(C)no3)ccc2C)cc1	-3%	-8%	-19%[59 µM]	.	.	34%
COc1ccc(C)cc1NC(=O)C1CCN(S(=O)(=O)Cc2ccccc2)CC1	-1%	-17%	-10%[59 µM]	.	.	3%
CN(C)C(CNC(=O)c1ccc(C2SCCS2)cc1)c1ccccc1 (stereo not given)	-23%	?	50µM*	.	4%	-12%
CC(N)=O	.	.	0.79µM*	.	.	.
CCOC(=O)c1ccc(NC(=O)Nc2ccc(F)cc2)cc1	11%	3%	-1%	.	-4%	17%
O=C(NC(=S)Nc1ccc(CN2CCOCC2)cc1)c1ccc([N+](=O)[O-])cc1Cl	?	-31%	50µM*	-17%	-15%	-7%
N#Cc1nc(Cc2ccccc2)oc1NCCN1CCOCC1	-5%	-13%	?	-3%	13%	12%
O=[S+]([O-])(c1ccc2c(c1)OCCO2)N1CCN([S+](=O)([O-])c2cc(Cl)ccc2F)CC1	.	-11%	.	.	.	.
S=C(NCc1ccco1)N1CCN(c2ccc(Cl)cc2)CC1	-29%	-19%	?	0%	7%	28%
COCCCN1CN=C(NS(=O)(=O)c2ccc(NC(C)=O)cc2)NC1	-28%	3%	-6%[59 µM]	.	.	4%
COC[C@H]1OC=C[C@@H](OC)[C@@H]1OC	.	.	.	.	5%	.
COc1ccc(CNc2ncnc3ccc(-c4ccoc4)cc23)c(OC)c1	.	.	-29%[0.501 µM]	.	-2%	.
CCOc1ccccc1N1CCN(C(=S)NCc2ccco2)CC1	-34%	-34%	50µM*	?	-10%	-32%
CS(=O)(=O)c1ccc(-c2nc(-c3ccc(F)cc3)c(-c3ccncc3)[nH]2)cc1	.	.	11%[59 µM]	.	-1%	.
SMILES	BAZ2B block	JMJD2A Tudor	G9a inh	L3MBTL1 block	Sfp PPTase inh	HP1b chromo inh
O=C(/C=C/c1ccccc1)Oc1ccccc1C(=S)N1CCOCC1	-30%	-30%	50µM*	-10%	-6%	-2%
c1ccc(-c2nnc(N3CCN(c4ccccc4)CC3)nc2-c2ccccc2)cc1	?	?	13µM*	-8%	7%	-11%
N#C/C(=C/c1ccc(N2CCCCCC2)o1)c1ccc(F)cc1	.	-34%[57.1 µM]	.	.	.	-29%
O=C(O)c1csc(-c2ccccc2)n1	-23%	0%[11.4 µM]	?	.	9%	19%
Cc1cc(-c2c(C)[nH]n(-c3ccccc3)c2=O)n(-c2ccccc2)n1	-31%	-17%	.	0%	13%	15%
O=C(O)CCCCCNC(=O)C(=O)C1C(=O)Nc2ccccc21 (stereo not given)	?	-4%[11.4 µM]	25µM*	5%	-5%	61%
O=C(Nc1ccc(Br)cc1)C1CCN(S(=O)(=O)c2cccc3nsnc23)CC1	.	-14%	-3%[59 µM]	.	.	21%
COc1cccc(C2=NS(=O)(=O)N(C)C(C(=O)Nc3ccccc3SC)=C2)c1	-21%	-14%	-6%[59 µM]	.	.	25%
CCCn1c(=O)c2[nH]c(-c3ccccc3)nc2n(CCC)c1=O	.	.	26%[59 µM]	.	-1%	.
O=C(CSc1nc(-c2cccs2)nc2cc(=O)[nH]n12)Nc1ccccc1	56µM*	-24%	17%[59 µM]	.	.	32%
O=C(CCl)Nc1ccc(N2CCCCCC2)cc1	?	50µM*	16µM*	-25%	-9%	?
COc1cc(C(=O)NCC(=O)N/N=C/c2ccccn2)cc(OC)c1OC	-3%	?	9%	.	45µM*	9%
Cc1ccc(-n2nc3c(N4CCCC(C(=O)NCc5ccccc5C)C4)nnc(C)c3c2C)cc1 (stereo not given)	-36%	-29%	?	.	.	33%
CCCc1nc(C)cc(N2CCN(c3ccccc3)CC2)n1	-33%	-20%	50µM*	.	?	47%
O=C(CN1C(=O)NC(c2ccccc2)(c2ccccc2)C1=O)Nc1ccc(N2CCOCC2)cc1	.	?	.	-9%	.	?
COc1ccc(C2/C=C\CN(C(=O)C3CCCCC3)C(C)C(=O)N2Cc2ccc(F)cc2)cc1 (stereo not given)	.	-19%	.	.	-2%	16%
O=C(/C=C/c1ccc(NC(=O)c2ccccc2-c2ccccc2C(=O)O)cc1)c1ccccc1	?	-32%	.	-10%	-5%	18%
CCC1(c2ccccc2)NC(=O)N(CC(=O)Nc2ccccc2C(=O)NC2CC2)C1=O (stereo not given)	4%	-11%	50µM*	0%	.	37%
Cc1ccc2nc(NC(=S)NC(=O)c3ccco3)sc2c1	-7%	-16%	50µM*	-9%	?	-11%
O=[N+]([O-])c1cccnc1N1CCC(c2cc(-c3cccc(C(F)(F)F)c3)n[nH]2)CC1	35µM*	-15%[11.4 µM]	?	.	15%	?
CCOC(=O)CN(C(=O)CSc1nnc(CNc2ccc(C)cc2C)o1)c1ccccc1	50µM*	?	-8%[59 µM]	-18%	-4%	-10%
